# Source: PubChem
# Shown are actives, neighbours in structure and some others; about 12% of the full set was active somewhere.
# BAZ2B block – qHTS Assay for Inhibitors of BAZ2B | Potency, µM (doses to about 114 µM), for inactives: at the top dose activity change, negative = inhibition, usual class: inhibitors | AlphaScreen BAZ2B-H3K14Ac peptide displacement | hit rate 4.4% among 360,000; further: potency means the concentration at half of the fitted maximal effect; on the % scale 0 is the no-effect control and ±100 the full control effect; nearly all actives have a fitted effect of over 60% in size
#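 AlphaScreen displacement of biotin-H3(5-23)K14Ac peptide (50 nM final) from BAZ2B (50 nM final) in PBS pH 7.4, 0.01% Tween-20; complex preformed 30 min RT, then compounds (top 110 uM) 30 min RT, beads 20 min dark.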
# JMJD2A Tudor inh – qHTS Assay for Inhibitors of JMJD2A-Tudor Domain; AID 504339, 2011; hit rate 4.4% among 390,000; AlphaScreen JMJD2A-Tudor / H3K4me3 peptide binding; Lysine-specific demethylase 4A (Homo sapiens), O75164; Potency, µM (doses to about 114 µM), without a hit: at the highest dose activity change, negative = inhibition, hits mostly inhibitors; further: potency means the concentration at half of the fitted maximal effect; on the % scale 0 is the no-effect control and ±100 the full control effect; nearly all actives have a fitted effect of over 50% in size
# Sfp inh – qHTS Assay for Inhibitors of Bacillus subtilis Sfp phosphopantetheinyl transferase (PPTase). 4'-phosphopantetheinyl transferase ffp (Bacillus subtilis), Q9F4F7. Biochemical Sfp PPTase activity, qHTS. Potency, µM, for inactives: largest response in the series, negative = inhibition, actives largely listed as inhibitors. hit rate 3.5% among 310,000. AID 1490, 2009;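 further: the enzyme is Sfp with the accession as filed and its product quenches rhodamine fluorescence; potency means the concentration at half of the fitted maximal effect; 0% = enzyme reaction without inhibitor and -100% = no enzyme wells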
#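 Buffer: 50 mM Hepes-Na pH 7.6, 10 mM MgCl2, 0.01% Nonidet P-40, 0.01% BSA. Enzyme 15 nM, pre-exposed to compound 15 min; substrates then added and fluorescence change tracked over 30 min.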
# HP1b binding inh – HTS for Inhibitors of HP1-beta Chromodomain Interactions with Methylated Histone Tails. AlphaScreen HP1-beta / biotin-H3K9me3 peptide binding. Potency, µM (doses to about 114 µM), without a hit: at the top dose activity change, negative = inhibition, actives largely listed as inhibitors. hit rate 0.56% among 390,000. Chromobox protein homolog 1 (Homo sapiens), P83916; further: potency means the concentration at half of the fitted maximal effect; nearly all actives have a fitted effect of over 70% in size
# Target sequence (P83916 whole entry, looked up): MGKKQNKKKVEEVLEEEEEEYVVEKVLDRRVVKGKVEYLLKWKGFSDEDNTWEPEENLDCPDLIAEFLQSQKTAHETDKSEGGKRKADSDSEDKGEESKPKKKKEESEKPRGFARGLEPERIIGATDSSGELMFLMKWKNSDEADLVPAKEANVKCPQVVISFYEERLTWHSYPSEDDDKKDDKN
#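 Compound inhibition of the preformed complex between 50 nM HP1-beta and 50 nM biotinylated H3K9me3 peptide was read by AlphaScreen. Buffer was PBS pH 7.4 with 0.01% Tween-20. Incubations ran 30 min at room temperature, with 10 ug/mL donor/acceptor beads.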
# G9a inh-1 – qHTS Assay for Inhibitors of Histone Lysine Methyltransferase G9a; Histone-lysine N-methyltransferase EHMT2 (Homo sapiens), Q96KQ7; AID 504332, 2011; Potency, µM (doses to about 102 µM), without a hit: at the highest dose activity, negative = inhibition, most hits filed as inhibitors; hit rate 8.8% among 350,000; G9a H3K9 monomethylation, AlphaScreen, 2 h; further: potency means the concentration at half of the fitted maximal effect; on the % scale 0 is the no-effect control and ±100 the full control effect; nearly all actives have a fitted effect of over 75% in size
#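 Readings reflect AlphaScreen signal from monomethyl-H3K9 antibody detection. HMT at 20 nM; substrate b-H3K9 500 nM; cofactor SAM 20 uM; 2 h RT reaction; compounds tested as titrations in qHTS with 15 min preincubation.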
# L3MBTL1 block – qHTS Assay for the Inhibitors of L3MBTL1; hit rate 0.66% among 230,000; AlphaScreen L3MBTL1–H3K9me1 peptide binding; Potency, µM (series often up to 57.1 µM), for inactives: top-dose activity, negative = inhibition, hits mostly inhibitors; further: potency means the concentration at half of the fitted maximal effect; on the % scale 0 is the no-effect control and ±100 the full control effect; nearly all actives have a fitted effect of over 60% in size
#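 L3MBTL1 50 nM + b-AHA-H3(1-15)K9me1 75 nM, 30 min RT; compound added, 30 min RT; streptavidin donor/Ni-chelate acceptor beads 10 ug/mL each final, 30 min RT dark; AlphaScreen read.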
# JMJD2E inh-1 – Inhibitors of Human Jumonji Domain Containing 2E (JMJD2E): 8HQs - Round 1. shares compounds with BAZ2B block. JMJD2E demethylase, FDH-coupled NADH fluorescence. Potency, µM (doses to about 57 µM), inactives show at the top dose activity, negative = inhibition, actives largely listed as inhibitors. hit rate 89% among 130. AID 493212, 2011
# Target sequence (B2RXH2 1-337 limits assumed): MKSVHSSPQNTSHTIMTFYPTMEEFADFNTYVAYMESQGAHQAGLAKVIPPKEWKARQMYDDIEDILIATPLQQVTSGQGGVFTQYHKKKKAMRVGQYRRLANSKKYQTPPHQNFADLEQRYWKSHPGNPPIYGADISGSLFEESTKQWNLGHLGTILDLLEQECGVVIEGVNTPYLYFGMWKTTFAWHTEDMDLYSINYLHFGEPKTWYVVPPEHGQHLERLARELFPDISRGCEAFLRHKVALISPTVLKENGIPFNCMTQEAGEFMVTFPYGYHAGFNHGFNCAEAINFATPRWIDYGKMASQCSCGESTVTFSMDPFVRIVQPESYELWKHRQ
# JMJD2E inh-2 – Confirmation qHTS Assay for Inhibitors of Human Jumonji Domain Containing 2E (JMJD2E). Potency, µM (series often up to 56.8 µM), without a hit: at the highest dose activity change, negative = inhibition, usual class: inhibitors. shares compounds with JMJD2A Tudor inh. Recombinant JMJD2E, FDH-coupled NADH fluorescence (FDH is formaldehyde dehydrogenase). AID 2677, 2010. hit rate 93% among 140
# FDH counter – Counterscreen for JMJD2E Inhibitors: qHTS Assay for Inhibitors of Formaldehyde Dehydrogenase (FDH). shares compounds with JMJD2A Tudor inh. FDH enzyme assay, NADH fluorescence kinetic. Potency, µM (titrated, usually from 56.7 µM), for the others: at the highest dose activity, negative = inhibition, usual class: inhibitors. hit rate 10% among 140
# G9a inh-2 – qHTS Assay for Inhibitors of Histone Lysine Methyltransferase G9a: Hit Confirmation. shares compounds with JMJD2A Tudor inh. G9a H3K9 monomethylation, AlphaScreen, 2 h. Potency, µM, hits mostly inhibitors. hit rate 89% among 370. AID 588344, 2011; further: potency means the concentration at half of the fitted maximal effect; nearly all actives have a fitted effect of over 65% in size
# RGS4 confirm – qHTS for Inhibitors of Regulator of G Protein Signaling(RGS) 4: Hit Validation | Potency, µM, most hits filed as inhibitors | RGS4 GAP activity, Transcreener GDP fluorescence polarization | shares compounds with JMJD2A Tudor inh | hit rate 80% among 25
# Target sequence (P49798 whole entry, looked up): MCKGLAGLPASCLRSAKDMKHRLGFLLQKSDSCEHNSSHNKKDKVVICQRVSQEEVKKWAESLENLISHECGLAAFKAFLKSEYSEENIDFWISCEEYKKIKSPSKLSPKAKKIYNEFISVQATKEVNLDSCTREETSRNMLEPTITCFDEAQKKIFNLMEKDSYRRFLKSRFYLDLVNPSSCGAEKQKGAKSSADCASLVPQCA
# * = called active by the depositor; ? = inconclusive; · = no result shown; [ ] = remark or other dose. The call rests on the fitted dose curve; in most records, active means well fitted curve in the direction sought with a large enough effect; inconclusive means small, poorly fitted or top-dose-only effect, or another doubt; inactive means no such curve, though single readings can be large; an effect the other way counts as inactive or inconclusive.
SMILES,BAZ2B block,JMJD2A Tudor inh,Sfp inh,HP1b binding inh,G9a inh-1,L3MBTL1 block,G9a inh-2,others
O=S(=O)(c1ccc(O)c2ncccc12)N1CCCCC1,·,·,·,·,·,·,·,JMJD2E inh-1=18µM*;JMJD2E inh-2=18µM*;FDH counter=-36%
CCc1ccc(C(=O)CC2(O)C(=O)N(Cc3ccc(C)cc3)c3ccccc32)cc1 (stereo not drawn),10µM*,40µM*,·,?,5.6µM*,·,·,RGS4 confirm=24*
C=C(Cl)COc1ccc2c(CC)cc(=O)oc2c1,8%,26%,6%,74%,2%[59 µM],8%,·,
O=S(=O)(Nc1ccccc1F)c1ccc(O)c2ncccc12,·,·,·,·,·,·,·,JMJD2E inh-1=29µM*;JMJD2E inh-2=13µM*;FDH counter=-36%
Cc1nn(-c2ccccc2)c(NC(=O)NS(=O)(=O)c2ccc(Cl)cc2)c1C#N,·,·,8%,·,·,·,·,
CC(=O)c1cccc(NC(=O)c2nc3ccccc3nc2N2CCCCC2)c1,-32%,?,·,-22%,-9%[59 µM],·,·,
O=S(=O)(NCc1ccccc1)c1ccc(O)c2ncccc12,·,·,·,·,·,·,·,JMJD2E inh-1=32µM*;JMJD2E inh-2=23µM*;FDH counter=-36%
CCN(CC)c1ccc(Nc2nc(-c3cccnc3)cs2)cc1,20µM*,13µM*,0%,40µM*,0.89µM*,·,5*,
O=C(c1cccs1)N1CCN(Cc2ccccc2)CC1,0%,0%,28%,19%,-2%[59 µM],3%,·,
Cc1ccc2c(c1)c1c(c(=O)n(Cc3ccccc3)c(=O)n1Cc1ccccc1F)n2C,-4%,10%,·,47%,?,·,·,
Cc1ccc(S(=O)(=O)N/N=C/c2ccccc2O)cc1[N+](=O)[O-],-38%,-11%,10%,5%,?,-3%,·,
Cn1nc(C(=O)Nc2nc(-c3ccccn3)cs2)c2ccccc2c1=O,18µM*,22µM*,·,?,4.5µM*,-19%,·,RGS4 confirm=11*
COc1ccccc1CNC(=O)CN1C(=O)COc2ccc(S(=O)(=O)Nc3ccccc3)cc21,-11%,-6%,·,12%,-27%[59 µM],·,·,
O=C(Sc1nnnn1C1CCCCC1)c1cccs1,?,·,35µM*,·,?,-2%[11.4 µM],0.71*,
Cc1ccc(NC(=O)C2CCCN(S(=O)(=O)c3cnc[nH]3)C2)cc1C (stereo not drawn),8%,-32%,10%,22%,-8%[59 µM],3%,·,
O=Cc1c(-[n+]2ccccc2)nc([O-])n1-c1ccccc1,4%,-14%,20%,17%,?,·,·,
O=C(COc1ccc(Cl)cc1)Nc1sc2c(c1C(=O)Nc1cccc(Cl)c1)CCCC2,?,71µM*,·,?,1.8µM*,·,3.6*,
CCCN1CCN(CCCNC(=O)c2ccc3c(c2)sc2nc(-c4ccc(C)cc4)cn23)CC1,-2%,-2%,·,36%,4%[59 µM],·,·,
CCN1c2ccccc2NC2N=C(OC)C(c3ccccc3)C21 (stereo not drawn),45µM*,50µM*,3%,?,?,·,11*,
COc1ccc(OC)c(-c2cc(C(=O)Nc3cnn(Cc4ccc(Cl)cc4Cl)c3)no2)c1,1%,-5%,·,16%,-40%[59 µM],·,·,
COc1ccc(CN2CCc3ccccc3C2)cc1Br,50µM*,28µM*,79µM*,-27%,2.2µM*,-7%,11*,
O=C(NCc1cccnc1)c1nn(-c2ccccc2F)nc1CO,-1%,-12%,·,11%,-9%[59 µM],·,·,
COC(=O)c1ccccc1S(=O)(=O)N1CCc2nc(-c3ccccc3)c3c(c2C1)CO[C@@H](C)C3,·,·,-17%,·,·,·,·,
CCN(c1ccc(NC(=O)CCc2nc3sc4c(c3c(=O)[nH]2)CCCC4)cc1)C(C)C,-33%,?,·,-21%,2.2µM*,?,2.2*,
CCN(Cc1ccncc1)Cc1c(O)ccc2cc(Br)ccc12,·,45µM*,45µM*,?,2µM*,-17%,2.8*,RGS4 confirm=17*
SMILES,BAZ2B block,JMJD2A Tudor inh,Sfp inh,HP1b binding inh,G9a inh-1,L3MBTL1 block,G9a inh-2,others
C=CCOc1c(Cl)cc(CNc2ccc(N(C)C)cc2)cc1OC,25µM*,18µM*,3.5µM*,16µM*,1.8µM*,13µM*,5.6*,
Oc1cccc2cc(C3CC3)cnc12,·,·,·,·,·,·,·,JMJD2E inh-1=20µM*;JMJD2E inh-2=20µM*;FDH counter=-18%
CCN(CC)c1ccc(NC(=O)c2cc(Cl)ccc2OC)cc1,?,45µM*,-9%,35µM*,2.5µM*,·,1.4*,
Cc1nn(-c2ccccc2)c(C)c1/C=C/C(=O)OCC(=O)Nc1ncc(Cl)cc1Cl,-42%,?,-10%,-11%,?,-20%,·,
CCOc1ccc(CNc2ccc(N3CCCC3)cc2)cc1,18µM*,63µM*,?,-30%,?,?,0.89*,
Cc1cnc2c(O)cccc2c1,·,·,·,·,·,·,·,JMJD2E inh-1=?;JMJD2E inh-2=?;FDH counter=0%
O=C(CC1Sc2ncnn2C1=O)Nc1ccc(Br)cc1 (stereo not drawn),-2%,25µM*,50µM*,?,2µM*,3%,0.18*,JMJD2E inh-2=4µM*;FDH counter=0.28µM*
FC(c1nc2ccccc2[nH]1)C(F)(F)F (stereo not drawn),-17%,-12%,1%,34%,31%,-11%,·,
